Results reported in the supplement of paper PMC11732987, “Enantioselective OTUD7B fragment discovery through chemoproteomics screening and high-throughput optimisation” (Communications Chemistry, 2025).

Key:
Test in all cases: log2 ratio of Biotin-Ahx-Ub-VS probe labelling (fragment/DMSO); higher = less target engagement (more negative = stronger competition), active = hit call of the paper (q ≤ 0.05, log2 ratio ≤ -1)
Conditions in all cases: compound concentration: 200 uM; treatment time: 3 h
USP34 = USP34 (UniProt Q70CQ2)
Sequence of USP34 (Q70CQ2 whole entry, the tested form may be a part): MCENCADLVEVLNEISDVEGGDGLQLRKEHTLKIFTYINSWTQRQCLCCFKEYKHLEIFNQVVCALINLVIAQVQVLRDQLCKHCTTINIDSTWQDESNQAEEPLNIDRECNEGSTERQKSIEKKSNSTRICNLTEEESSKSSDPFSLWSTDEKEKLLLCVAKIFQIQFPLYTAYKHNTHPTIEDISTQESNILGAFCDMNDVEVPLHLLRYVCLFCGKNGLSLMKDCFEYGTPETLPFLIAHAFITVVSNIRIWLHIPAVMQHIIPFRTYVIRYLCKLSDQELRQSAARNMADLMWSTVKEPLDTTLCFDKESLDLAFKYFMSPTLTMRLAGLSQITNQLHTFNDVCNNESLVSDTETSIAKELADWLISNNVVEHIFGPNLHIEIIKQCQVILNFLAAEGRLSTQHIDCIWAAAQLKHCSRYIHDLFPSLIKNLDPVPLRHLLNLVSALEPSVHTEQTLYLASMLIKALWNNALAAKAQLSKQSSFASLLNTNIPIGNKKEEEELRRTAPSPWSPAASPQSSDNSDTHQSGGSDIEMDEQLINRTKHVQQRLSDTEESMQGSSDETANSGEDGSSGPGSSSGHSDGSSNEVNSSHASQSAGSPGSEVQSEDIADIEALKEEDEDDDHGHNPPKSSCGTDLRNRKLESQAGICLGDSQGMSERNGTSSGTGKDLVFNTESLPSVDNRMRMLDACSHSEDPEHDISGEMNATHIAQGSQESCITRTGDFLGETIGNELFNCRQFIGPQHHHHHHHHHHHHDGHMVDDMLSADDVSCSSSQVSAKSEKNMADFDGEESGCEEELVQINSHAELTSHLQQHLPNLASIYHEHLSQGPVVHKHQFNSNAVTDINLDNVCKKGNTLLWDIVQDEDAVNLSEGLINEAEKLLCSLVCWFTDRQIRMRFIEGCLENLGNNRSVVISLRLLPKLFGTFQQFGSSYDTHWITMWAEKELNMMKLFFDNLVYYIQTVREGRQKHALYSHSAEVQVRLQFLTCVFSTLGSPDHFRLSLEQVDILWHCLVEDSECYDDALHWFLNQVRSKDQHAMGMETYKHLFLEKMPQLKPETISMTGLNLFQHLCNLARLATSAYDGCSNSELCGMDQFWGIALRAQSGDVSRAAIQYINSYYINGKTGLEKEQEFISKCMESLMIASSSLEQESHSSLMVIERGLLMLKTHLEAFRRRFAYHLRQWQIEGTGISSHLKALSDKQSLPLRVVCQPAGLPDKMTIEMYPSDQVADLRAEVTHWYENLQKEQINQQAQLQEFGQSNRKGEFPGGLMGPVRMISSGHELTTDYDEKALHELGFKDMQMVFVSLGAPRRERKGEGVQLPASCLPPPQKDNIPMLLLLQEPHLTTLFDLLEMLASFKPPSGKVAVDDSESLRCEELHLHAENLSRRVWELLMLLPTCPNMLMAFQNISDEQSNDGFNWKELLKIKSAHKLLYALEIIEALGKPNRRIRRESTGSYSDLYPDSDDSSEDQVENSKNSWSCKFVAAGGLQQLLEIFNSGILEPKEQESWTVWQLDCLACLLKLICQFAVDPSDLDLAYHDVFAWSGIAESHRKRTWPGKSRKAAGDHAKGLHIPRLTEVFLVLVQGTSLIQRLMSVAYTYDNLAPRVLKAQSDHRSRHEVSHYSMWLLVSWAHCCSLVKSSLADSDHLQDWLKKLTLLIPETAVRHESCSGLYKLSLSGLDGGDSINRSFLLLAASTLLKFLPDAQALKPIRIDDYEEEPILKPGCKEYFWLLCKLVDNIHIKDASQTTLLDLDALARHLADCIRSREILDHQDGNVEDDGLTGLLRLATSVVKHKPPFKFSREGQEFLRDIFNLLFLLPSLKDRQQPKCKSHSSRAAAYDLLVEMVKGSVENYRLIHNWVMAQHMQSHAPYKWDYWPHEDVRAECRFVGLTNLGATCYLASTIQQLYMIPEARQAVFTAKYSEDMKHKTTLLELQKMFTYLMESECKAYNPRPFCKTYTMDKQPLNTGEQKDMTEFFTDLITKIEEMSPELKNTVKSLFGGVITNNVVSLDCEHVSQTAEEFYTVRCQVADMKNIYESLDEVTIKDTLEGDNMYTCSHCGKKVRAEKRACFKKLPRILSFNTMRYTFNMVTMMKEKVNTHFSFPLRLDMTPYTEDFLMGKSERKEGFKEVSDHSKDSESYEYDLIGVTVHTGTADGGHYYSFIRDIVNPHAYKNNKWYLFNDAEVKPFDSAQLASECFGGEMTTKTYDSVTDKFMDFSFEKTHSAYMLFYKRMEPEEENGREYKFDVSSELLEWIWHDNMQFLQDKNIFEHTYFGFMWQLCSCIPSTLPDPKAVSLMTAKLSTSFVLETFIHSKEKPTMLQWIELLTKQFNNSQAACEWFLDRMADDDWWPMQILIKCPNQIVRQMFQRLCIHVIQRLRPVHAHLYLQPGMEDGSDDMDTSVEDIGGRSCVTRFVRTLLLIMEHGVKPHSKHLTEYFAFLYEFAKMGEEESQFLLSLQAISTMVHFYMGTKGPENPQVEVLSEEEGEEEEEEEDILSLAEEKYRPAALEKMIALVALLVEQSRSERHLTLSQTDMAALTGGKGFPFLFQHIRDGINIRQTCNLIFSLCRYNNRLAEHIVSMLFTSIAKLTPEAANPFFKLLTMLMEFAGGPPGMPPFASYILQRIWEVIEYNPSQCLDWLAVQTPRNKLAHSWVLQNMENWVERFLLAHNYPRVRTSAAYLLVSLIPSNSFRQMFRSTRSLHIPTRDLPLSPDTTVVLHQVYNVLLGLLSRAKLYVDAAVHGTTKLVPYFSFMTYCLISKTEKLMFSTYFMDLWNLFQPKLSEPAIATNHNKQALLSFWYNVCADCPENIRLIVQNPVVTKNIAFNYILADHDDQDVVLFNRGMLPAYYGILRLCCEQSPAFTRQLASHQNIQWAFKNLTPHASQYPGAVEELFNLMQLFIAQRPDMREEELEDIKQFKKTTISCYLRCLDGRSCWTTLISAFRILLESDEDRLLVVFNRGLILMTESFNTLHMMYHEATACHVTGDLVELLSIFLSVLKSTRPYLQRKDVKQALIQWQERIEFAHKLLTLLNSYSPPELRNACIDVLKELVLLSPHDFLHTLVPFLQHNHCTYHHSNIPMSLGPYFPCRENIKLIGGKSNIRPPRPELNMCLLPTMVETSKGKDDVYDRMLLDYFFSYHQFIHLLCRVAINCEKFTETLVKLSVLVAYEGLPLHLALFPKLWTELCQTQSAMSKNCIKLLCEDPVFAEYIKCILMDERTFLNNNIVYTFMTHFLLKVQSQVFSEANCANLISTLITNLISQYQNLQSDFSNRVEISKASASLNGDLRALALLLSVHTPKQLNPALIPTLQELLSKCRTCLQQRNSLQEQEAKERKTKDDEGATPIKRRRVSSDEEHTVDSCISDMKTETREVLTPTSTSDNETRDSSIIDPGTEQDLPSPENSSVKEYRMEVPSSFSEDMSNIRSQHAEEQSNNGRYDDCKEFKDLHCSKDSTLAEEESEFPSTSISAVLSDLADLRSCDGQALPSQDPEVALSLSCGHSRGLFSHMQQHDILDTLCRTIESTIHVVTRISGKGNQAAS
In short: (§1)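 Fragment (200 µM) or vehicle was incubated for 3 h with triplicate HEK293T lysate samples of 495 µg, which were then treated with Biotin-Ahx-Ub-VS at 0.5 µM final for 1 h. Labelled DUBs were enriched on NeutrAvidin, digested with LysC and trypsin, and analysed by diaPASEF LC-MS/MS. Values are average log2 fragment/vehicle ratios from an unpaired t-test on global-median-normalised Spectronaut label-free quantities, using proteins with ≥2 unique peptides.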

USP36 = molecular target: T1, USP36 (UniProt Q9P275)
T1 sequence (whole entry): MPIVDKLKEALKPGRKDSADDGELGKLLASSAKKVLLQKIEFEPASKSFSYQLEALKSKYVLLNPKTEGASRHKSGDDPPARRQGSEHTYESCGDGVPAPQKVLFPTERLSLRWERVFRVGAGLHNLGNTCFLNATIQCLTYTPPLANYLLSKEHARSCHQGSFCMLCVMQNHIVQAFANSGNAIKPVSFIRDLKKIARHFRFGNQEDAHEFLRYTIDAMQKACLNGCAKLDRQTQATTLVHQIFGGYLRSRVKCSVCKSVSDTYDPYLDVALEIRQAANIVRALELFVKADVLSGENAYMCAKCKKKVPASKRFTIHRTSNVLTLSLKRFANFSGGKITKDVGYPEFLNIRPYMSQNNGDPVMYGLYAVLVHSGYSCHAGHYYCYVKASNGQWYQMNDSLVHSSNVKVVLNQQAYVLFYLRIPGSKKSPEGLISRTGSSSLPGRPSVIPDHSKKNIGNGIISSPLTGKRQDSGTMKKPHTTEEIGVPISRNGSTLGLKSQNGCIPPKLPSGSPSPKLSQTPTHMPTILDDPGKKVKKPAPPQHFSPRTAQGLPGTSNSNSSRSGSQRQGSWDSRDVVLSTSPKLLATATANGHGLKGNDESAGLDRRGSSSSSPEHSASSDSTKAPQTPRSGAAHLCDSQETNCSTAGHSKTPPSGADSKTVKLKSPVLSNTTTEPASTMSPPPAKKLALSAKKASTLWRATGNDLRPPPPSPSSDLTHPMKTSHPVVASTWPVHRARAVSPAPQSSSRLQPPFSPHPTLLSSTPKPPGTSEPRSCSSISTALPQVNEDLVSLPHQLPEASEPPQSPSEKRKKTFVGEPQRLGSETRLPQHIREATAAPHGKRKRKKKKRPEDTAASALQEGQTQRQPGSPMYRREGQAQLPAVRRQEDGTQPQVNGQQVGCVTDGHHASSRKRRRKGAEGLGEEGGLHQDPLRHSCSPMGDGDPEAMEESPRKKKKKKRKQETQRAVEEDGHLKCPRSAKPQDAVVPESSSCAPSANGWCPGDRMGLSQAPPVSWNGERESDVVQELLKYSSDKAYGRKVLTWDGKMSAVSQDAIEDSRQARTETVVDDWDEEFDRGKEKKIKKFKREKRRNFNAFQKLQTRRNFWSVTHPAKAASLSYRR
In short: as §1

USP38 = molecular target: T2, USP38 (UniProt Q8NB14)
T2 sequence (whole entry): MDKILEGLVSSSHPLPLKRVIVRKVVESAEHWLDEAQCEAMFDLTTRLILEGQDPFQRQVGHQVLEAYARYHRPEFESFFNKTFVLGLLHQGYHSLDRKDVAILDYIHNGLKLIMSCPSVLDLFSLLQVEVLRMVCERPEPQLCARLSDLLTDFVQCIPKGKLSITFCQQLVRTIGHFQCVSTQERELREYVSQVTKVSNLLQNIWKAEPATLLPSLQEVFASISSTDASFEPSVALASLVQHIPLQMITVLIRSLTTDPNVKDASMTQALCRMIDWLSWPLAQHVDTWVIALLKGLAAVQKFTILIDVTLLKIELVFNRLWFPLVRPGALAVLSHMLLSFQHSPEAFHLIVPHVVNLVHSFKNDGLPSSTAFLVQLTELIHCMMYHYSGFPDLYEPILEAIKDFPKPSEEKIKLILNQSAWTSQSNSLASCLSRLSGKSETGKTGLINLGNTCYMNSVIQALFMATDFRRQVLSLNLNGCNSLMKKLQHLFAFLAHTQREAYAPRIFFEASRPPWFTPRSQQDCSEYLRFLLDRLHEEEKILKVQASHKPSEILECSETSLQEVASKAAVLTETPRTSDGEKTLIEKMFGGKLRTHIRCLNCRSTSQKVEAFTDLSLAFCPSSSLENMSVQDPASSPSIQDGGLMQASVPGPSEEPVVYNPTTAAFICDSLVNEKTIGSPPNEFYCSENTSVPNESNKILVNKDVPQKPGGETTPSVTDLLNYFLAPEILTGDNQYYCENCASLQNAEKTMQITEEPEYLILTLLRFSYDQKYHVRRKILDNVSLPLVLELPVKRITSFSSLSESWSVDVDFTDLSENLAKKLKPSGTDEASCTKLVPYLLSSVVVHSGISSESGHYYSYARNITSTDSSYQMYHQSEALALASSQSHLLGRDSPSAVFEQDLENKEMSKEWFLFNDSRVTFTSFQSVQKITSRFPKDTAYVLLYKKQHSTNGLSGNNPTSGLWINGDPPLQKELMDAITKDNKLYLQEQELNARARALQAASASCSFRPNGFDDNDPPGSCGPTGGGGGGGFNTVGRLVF
In short: as §1

USP39 = molecular target: T3, USP39 (UniProt Q53GS9)
T3 sequence (whole entry): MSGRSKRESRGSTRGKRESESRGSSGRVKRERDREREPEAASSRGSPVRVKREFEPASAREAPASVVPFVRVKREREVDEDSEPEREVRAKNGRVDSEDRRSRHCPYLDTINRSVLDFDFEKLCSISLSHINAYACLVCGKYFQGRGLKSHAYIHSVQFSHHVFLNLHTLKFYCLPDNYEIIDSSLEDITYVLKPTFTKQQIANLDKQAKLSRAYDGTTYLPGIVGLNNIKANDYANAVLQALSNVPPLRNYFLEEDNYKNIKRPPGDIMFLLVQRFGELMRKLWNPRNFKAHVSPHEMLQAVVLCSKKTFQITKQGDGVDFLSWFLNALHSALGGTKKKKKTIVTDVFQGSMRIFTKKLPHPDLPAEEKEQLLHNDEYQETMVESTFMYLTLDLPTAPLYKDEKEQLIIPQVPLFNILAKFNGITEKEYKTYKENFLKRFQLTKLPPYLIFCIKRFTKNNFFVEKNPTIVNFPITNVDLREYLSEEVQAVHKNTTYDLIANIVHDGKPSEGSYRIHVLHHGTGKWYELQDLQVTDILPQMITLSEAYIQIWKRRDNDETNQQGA
In short: as §1

USP4 = molecular target: T4, USP4 (UniProt Q13107)
T4 sequence (whole entry): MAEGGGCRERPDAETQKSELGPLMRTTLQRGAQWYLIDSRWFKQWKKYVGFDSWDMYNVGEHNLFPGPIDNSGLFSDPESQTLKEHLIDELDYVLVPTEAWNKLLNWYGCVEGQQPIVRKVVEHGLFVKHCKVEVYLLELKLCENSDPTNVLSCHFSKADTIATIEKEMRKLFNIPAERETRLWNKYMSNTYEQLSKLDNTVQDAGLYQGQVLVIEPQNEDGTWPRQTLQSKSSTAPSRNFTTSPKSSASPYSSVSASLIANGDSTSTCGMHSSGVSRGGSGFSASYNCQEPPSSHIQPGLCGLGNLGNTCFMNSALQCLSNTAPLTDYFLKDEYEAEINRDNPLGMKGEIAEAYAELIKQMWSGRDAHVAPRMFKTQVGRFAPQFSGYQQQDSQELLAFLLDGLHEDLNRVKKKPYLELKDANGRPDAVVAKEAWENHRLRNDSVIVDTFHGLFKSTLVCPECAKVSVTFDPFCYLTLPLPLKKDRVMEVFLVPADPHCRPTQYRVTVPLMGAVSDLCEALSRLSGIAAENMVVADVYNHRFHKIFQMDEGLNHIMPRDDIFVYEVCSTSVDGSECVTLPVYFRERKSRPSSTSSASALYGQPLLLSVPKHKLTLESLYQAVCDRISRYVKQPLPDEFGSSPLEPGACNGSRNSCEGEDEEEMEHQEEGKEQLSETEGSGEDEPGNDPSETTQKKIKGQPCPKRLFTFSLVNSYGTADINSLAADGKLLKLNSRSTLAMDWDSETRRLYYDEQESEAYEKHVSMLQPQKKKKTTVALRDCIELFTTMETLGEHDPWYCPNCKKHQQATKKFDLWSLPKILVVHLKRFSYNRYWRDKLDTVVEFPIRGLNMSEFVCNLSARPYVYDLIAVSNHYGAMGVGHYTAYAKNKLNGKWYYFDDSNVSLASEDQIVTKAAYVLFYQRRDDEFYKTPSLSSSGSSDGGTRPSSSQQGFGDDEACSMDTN
In short: as §1

Measured: log2 ratio of Biotin-Ahx-Ub-VS probe labelling

Cc1nc(CNC(=O)CCl)c2ccccn12.Cl
inactive: USP34 -0.0794 | USP36 -0.09 | USP38 -0.0607 | USP39 0.302 | USP4 -0.0724
